Screening data as filed in PubChem.
HT1080-NT tox – kills 2HG-producing HT-1080-NT fibrosarcoma cells; Potency, µM (highest dose often 46.1 µM), most hits filed as cytotoxic; AID 686970; HT-1080-NT fibrosarcoma viability, CellTiter-Glo ATP luminescence, 48 h; 1.6% of 360,000 active;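 further: NT is the 2HG producing partner of a matched IDH1 knockdown line; nearly all actives have a fitted effect of over 55% in size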
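Compounds were tested in concentration-response format on HT-1080-NT cells for 48 hours at 37 degrees C. Cell viability came from CellTiter-Glo luminescence; curves were classified by r2, response magnitude and activity.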
TDP1 cell noCPT – qHTS for Inhibitors of human tyrosyl-DNA phosphodiesterase 1 (TDP1): qHTS in cells in absence of CPT; 15% of 420,000 active; Potency, µM (series often up to 46.2 µM), usual class: inhibitors; DT40 Tdp1-/- hTDP1 cells, no CPT, ATP luminescence, 48 h; AID 686978, 2013; further: nearly all actives have a fitted effect of over 55% in size
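Chicken DT40 Tdp1-/- cells complemented with human TDP1, screened without camptothecin (DMSO vehicle only), 400 cells/well. Compounds pin-transferred, cells incubated at 37 °C for at least 48 hr. Growth read as ATP-dependent luminescence (CellTiter-Glo, 30 min at RT).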
HT1080 IDH1KD tx – HT-1080 IDH1 knockdown cell toxicity (counter line); HT-1080 IDH1 knockdown viability, ATP luminescence, 48 h; Potency, µM (top dose mostly 46.1 µM), most hits filed as cytotoxic; 2% of 360,000 active; AID 686971
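HT-1080-IDH1KD cells (IDH1 knocked down), 750/well in RPMI with 5% FBS, treated with compound 48 h at 37 degrees C. Viability by CellTiter-Glo luminescence, normalised to DMSO and no-cell wells; concentration-response curves classed.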
TDP1 cell CPT – DT40-hTDP1 cell growth loss with CPT; chicken DT40 Tdp1-/-;hTDP1 cells + 20 nM CPT, ATP luminescence, 48 h; Potency, µM (doses to about 46.2 µM), hits mostly inhibitors; 12% of 420,000 active; further: nearly all actives have a fitted effect of over 55% in size
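Cell growth measured by CellTiter-Glo luminescence after a minimum 48 h, 37 C compound exposure with 20 nM CPT in Tdp1-knockout DT40 cells stably expressing hTDP1, seeded 400/well; qHTS titration format.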
IL1B secr inh – inflammasome signaling inhibition, IL-1 beta readout | THP-1 LPS/ATP IL-1B secretion, AlphaLISA, 16 h; active compounds read low | activity change, % at 57.5 µM | 4.7% of 360,000 active | AID 743279; in the data active means activity change below about -50%; inconclusive means mostly about -30% to -49%
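THP-1 cells pretreated 1 hr with compounds (up to 57.5 uM final), then stimulated with LPS (250 ng/mL final) plus ATP (1.25 mM final); secreted IL-1B measured by AlphaLISA after 16 hr, decreased signal indicating inhibition.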
Numbers stand for hits; n = inactive; u = inconclusive; x = not tested or not shown; [ ] = another dose, or the depositor's remark. Hits are enriched below; roughly 19% of the tested compounds scored in any of these assays. Unless noted, the call rests on the fitted dose curve; in most records, active means well fitted curve in the direction sought with a large enough effect; inconclusive means small, poorly fitted or top-dose-only effect, or another doubt; inactive means no such curve, though single readings can be large; an effect the other way counts as inactive or inconclusive.

SMILES	HT1080-NT tox	TDP1 cell noCPT	HT1080 IDH1KD tx	TDP1 cell CPT	IL1B secr inh
C[C@@H]1CC[C@H](Cc2ccc(-n3cccc3)cc2)N1C(=O)OC(C)(C)C	n	18.4µM	n	u	n
CCn1nc(C(=O)NC2=NCCS2)c2ccccc2c1=O	n	n	n	n	n
Cc1[nH]c2ccc(F)cc2c1CCNC(=O)c1cc2cc(Cl)ccc2oc1=O	x	n	x	n	x
C=CCn1c(O)c(N=NC(=S)Nc2cccc(C)c2)c2ccccc21	n	1.8µM	u	2.1µM	n
COc1ccc(N(CC(=O)N2CCc3ccccc3C2)S(=O)(=O)c2ccc(C)cc2)cc1Cl	x	16µM	x	u	x
Cc1cc(=O)oc2cc(N3C(=O)CC(Cc4ccccc4)C3=O)ccc12 (stereo not drawn)	n	n	n	n	n
COC(=O)COc1ccccc1/C=C1/NC(=O)NC1=O	n	n	n	n	-71
Cc1[nH]c2ccccc2c1C(=O)CN1C(=O)C(=O)N(Cc2ccco2)C1=O	n	n	n	n	n
CC(C)[N+](C)(C)CC(O)COc1cccc2ccccc12 (stereo not drawn)	x	n	x	n	x
C=CCn1c(O)c(N=NC(=S)Nc2ccccc2F)c2ccccc21	n	2.6µM	u	4.1µM	n
COc1ccc2nc(C)cc(SCC(=O)N/N=C/c3ccccc3)c2c1	n	u	n	n	-97.8
Cc1ccc(C)n1-c1ccc(C(=O)NC2CCN(Cc3ccccc3)CC2)cc1	n	21µM	n	u	-59
COC(=O)C1=C(CCc2ccccc2)NC(=O)NC1c1ccc(Cl)cc1 (stereo not drawn)	u	u	n	u	-52.1
Cc1ccc(-c2cn3c(n2)sc2cc(C(=O)NCCCc4ccccc4)ccc23)c(C)c1	x	18µM	x	23µM	x
CCOc1ccc2nc(N3CCCC(C(=O)NC4CCCC4)C3)sc2c1 (stereo not drawn)	u	20.6µM	n	u	n
O=C(CC(=O)c1ccccc1)Nc1ccccc1	n	n	n	n	n
COc1c(Cl)cc(C(=O)N(Cc2ccc(C)o2)C2CCS(=O)(=O)C2)cc1Cl (stereo not drawn)	x	23µM	x	u	x
O=S1(=O)CCOC[C@H](CC2CCCCC2)N1Cc1ccccc1F	n	20µM	n	u	n
COCCn1c(=NC(=O)c2ccc3c(c2)OCCO3)sc2cc(C(=O)OC)ccc21	x	n	x	n	x
COc1ccc(CCNC(=O)c2cc(COc3c(F)cccc3F)on2)c(OC)c1	n	u	n	u	n
Cc1cc(CN2CCN(CCC#N)CC2)c(O)c(C2(C)CCCCC2)c1	n	20.6µM	n	16.4µM	n
CCNc1c(NC(=O)C2CCC(C)CC2)c(=O)oc2ccccc12 (stereo not drawn)	n	u	n	u	n
COc1ccc(CN2CCN(C3CCOCC3)CC2CCO)c(C)c1C (stereo not drawn)	n	n	n	n	n
CSc1ncccc1C(=O)NNc1cc(Cl)ccc1Cl	n	n	n	n	n
Cc1ccc2c(C)c(C(=O)N(C)C(C)c3ccon3)oc2c1C (stereo not drawn)	n	16µM	n	u	n
SMILES	HT1080-NT tox	TDP1 cell noCPT	HT1080 IDH1KD tx	TDP1 cell CPT	IL1B secr inh
O=C([C@H]1O[C@@H](n2ccc(=O)[nH]c2=O)[C@H](O)[C@@H]1O)N(CCC1=CCCCC1)CC1CC1	u	n	n	u	n
CCCN1CCN(C(=O)c2noc3c2COc2ccc(C)cc2-3)CC1	n	16µM	n	21µM	n
Cc1cc(C)nc(NC(=NCc2ccc3c(c2)OCO3)NC(=O)Nc2ccccc2)n1	n	4.6µM	u	5.2µM	n
O=C(c1ccccc1)C(CN1CCCCC1)c1ccccc1 (stereo not drawn)	2.59µM	2.06µM	10.3µM	1.84µM	-102.0
Cc1cccc(OCCn2c(SCC(N)=O)nc3ccccc32)c1	x	21µM	x	u	x
CCc1cccc(NC(=O)C(NS(=O)(=O)c2ccc3nc(C)sc3c2)C(C)C)c1 (stereo not drawn)	x	n	x	n	x
Cc1cccnc1CNC(=O)C1CCC(=O)N(CCc2cccc(F)c2)C1 (stereo not drawn)	n	n	n	n	n
